The results in this text go back to PubChem BioAssay (EPA / NIEHS).

Results filed as inconclusive are left out. Calls of active or inactive are those of the source. How the source made its calls: active means hit-call score of the fitted dose curve at least 0.9, where 1 is the maximum; inconclusive means response in the unintended direction; inactive means score below 0.9. Where a SMILES comes first, the peptide text is derived from it. [ ]: non-standard residue; d: D form. pGlu = O=C1CC[C@@H](C(=O)O)N1; Thz = O=C(O)[C@@H]1CSCN1

Sequence of Cellular tumor antigen p53 (Homo sapiens) (P04637 whole entry, looked up): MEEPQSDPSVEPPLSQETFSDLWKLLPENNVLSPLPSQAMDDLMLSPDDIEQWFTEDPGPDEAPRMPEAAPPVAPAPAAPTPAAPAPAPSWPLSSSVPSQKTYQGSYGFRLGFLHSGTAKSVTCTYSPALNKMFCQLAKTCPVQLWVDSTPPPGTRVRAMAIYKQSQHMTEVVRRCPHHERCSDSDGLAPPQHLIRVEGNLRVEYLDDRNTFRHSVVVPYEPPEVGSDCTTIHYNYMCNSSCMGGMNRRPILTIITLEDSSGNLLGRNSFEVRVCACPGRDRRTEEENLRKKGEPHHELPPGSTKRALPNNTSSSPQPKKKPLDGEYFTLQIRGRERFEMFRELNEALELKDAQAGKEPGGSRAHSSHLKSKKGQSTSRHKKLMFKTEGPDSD

Test system in one assay: not listed separately
Nature of the assay: TOX21_p53_BLA_p2_viability: Viability Assessment in the Tox21 HCT-116 p53 Agonism Beta-lactamase Assay, Phase 2 (AID 2283591).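 Further: compound exposure lasted 16 h at 37 °C; actives lower the ATP signal meaning cytotoxicity.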 The essentials: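 HCT-116 p53-bla cells (4000/well) rested 5 h at 37C, then received compounds in DMSO (217-fold dilution) for 16 h at 37C, 5% CO2. After the CCF4 read, CellTiter-Glo was added; ATP luminescence was read after 30 min at room temperature.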
Take `CCN(CC)c1cccc(O)c1`: the call was inactive.
As for `CNC(=O)OCc1cccc(COC(=O)NC)n1`, the call was inactive.
The same measure, in the same setting: the same measure for `CCCCCCCC`: “inactive”; for `C[N+](C)(C)CCOC(=O)CCC(=O)OCC[N+](C)(C)C`: “inactive”; for `CCOC(=O)c1c[nH]c2cc(OCC(C)C)c(OCC(C)C)cc2c1=O`: “inactive”.
Still for that read-out and setting: the same measure for H-RKDVY-OH: “inactive”; for `C[C@H]1[C@@H](OC(=O)CCC(=O)O)O[C@@H]2OC3(C)CC[C@H]4[C@H](C)CC[C@@H]1[C@@]24OO3`: “inactive”.
For the molecule `CCCN(CCC)CCc1cccc2c1CC(=O)N2`, the outcome was inactive.
Turning to `CC(C)Cn1cnc2c(N)nc3ccccc3c21`, the call was inactive.
On to `C/C=C/C=C/CO`, for which the result was inactive.
Turning to `CC(C)(C)OCC1CO1` (stereo not given), the call was inactive.
On the same count and under the same terms, as for `CO[C@H]1C[C@H](O[C@H]2[C@H](C)[C@@H](O[C@@H]3O[C@H](C)C[C@H](N(C)C)[C@H]3O)[C@@H](C)C[C@]3(CO3)C(=O)[C@H](C)[C@@H](O)[C@@H](C)[C@@H](C)OC(=O)[C@@H]2C)O[C@@H](C)[C@@H]1O`, the entry is “inactive”; as for `CCCCS`, “inactive”.
As to `CC1CC(C)C(=O)C1=O` (stereo not given), the molecule was called inactive.
Turning to `NC(CSCC(=O)O)C(=O)O` (stereo not given), the outcome was inactive.
In the case of `O=C1CC[C@@H](C(=O)N2CSC[C@H]2C(=O)O)N1` ([pGlu]-[Thz]-OH), the outcome was inactive.
Consider `CCCCCCCCCCCCCCCC(=O)NCCO`, for which the call was inactive.
As for `Cc1cn[nH]c1`, the molecule was classed as inactive.
The same measure, in the same setting: the same measure for `CN(C)CCn1nnnc1SCC1=C(C(=O)O)N2C(=O)[C@@H](NC(=O)Cc3csc(N)n3)[C@H]2SC1`: “inactive”; for `c1coc(Cn2cccc2)c1`: “inactive”.
Turning to `CC(C(=O)O)c1ccc2c(c1)[nH]c1ccc(Cl)cc12` (stereo not given), the molecule was classed as inactive.
The same measure, in the same setting: as for `OCc1ccccc1O`, the entry is “inactive”; as for `CC=CC(=O)CC`, “inactive”.
The same measure, in the same setting: as for `CN(C)CCC=C1c2ccccc2CSc2ccccc21`, the entry is “inactive”.
As to `CC1(C)[C@H](C(=O)O)N2C(=O)C[C@H]2S1(=O)=O`, the outcome was inactive.
On the same count and under the same terms, the same measure for `CCCCCC=CCC1CC(=O)OC1=O` (stereo not given): “inactive”; for `CCC(=O)OC`: “inactive”; for `C#CCN(C)CCCOc1ccc(Cl)cc1Cl`: “inactive”.
On to `C[C@@H]1C[C@H]2[C@@H]3CCC4=CC(=O)C=C[C@]4(C)[C@@]3(F)[C@@H](O)C[C@]2(C)[C@@]1(O)C(=O)COC(=O)c1cccc(S(=O)(=O)O)c1`, for which the molecule was classed as inactive.
Same read-out and setting: as for `N=C(N=C(N)N)N1CCOCC1`, the entry is “inactive”; as for `C[S+](CC[C@H](N)C(=O)O)C[C@H]1O[C@@H](n2cnc3c(N)ncnc32)[C@H](O)[C@@H]1O` (stereo not given in full), “inactive”; as for `O=[N+]([O-])c1ccccc1Nc1ccccc1`, “inactive”.
In the case of `NS(=O)(=O)c1cc(Cl)c(Cl)c(S(N)(=O)=O)c1`, the call was inactive.
Take `CN(C)CCC(c1ccccc1)c1ccccn1` (stereo not given): the call was inactive.
On to `N.N.O=C([O-])C1(C(=O)[O-])CCC1.[Pt+4]`, for which the molecule was classed as inactive.
Still for that read-out and setting: as for `C[C@@]12C(=O)OC(=O)[C@]1(C)C1CCC2O1`, the entry is “inactive”; as for `C[C@@H](O)[C@H](N)C(=O)O`, “inactive”.
Still for that read-out and setting: as for `O=C(O)c1cccc(Cl)c1Cl`, the entry is “inactive”; as for `CC[N+](C)(C)Cc1ccccc1Br`, “inactive”.
Consider `Cc1c(NC(=O)c2cccnc2)c(=O)n(-c2ccccc2)n1C`, for which the result was inactive.

The target in another assay is Cellular tumor antigen p53 (Homo sapiens) (UniProt P04637). Kind of assay: TOX21_p53_BLA_p2_ratio: Tox21 HCT-116 p53 Agonism Beta-lactamase Assay, Ratio, Phase 2 (AID 2283592). The essentials:
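Read-out is the blue/green (460/530 nm, 405 nm excitation) ratio after 2 h CCF4-AM loading, fitted as gain versus DMSO. Compounds, pinned at 217-fold dilution from DMSO stocks, stayed 16 h on HCT-116 beta-lactamase reporter cells seeded 5 h earlier.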
As to `CCN(CC)c1cccc(O)c1`, the outcome was inactive.
Still for that read-out and setting: as for `CNC(=O)OCc1cccc(COC(=O)NC)n1`, the entry is “inactive”.
Same read-out and setting: the same measure for `CCCCCCCC`: “inactive”; for `C[N+](C)(C)CCOC(=O)CCC(=O)OCC[N+](C)(C)C`: “inactive”; for `CCOC(=O)c1c[nH]c2cc(OCC(C)C)c(OCC(C)C)cc2c1=O`: “inactive”.
The same measure, in the same setting: as for H-RKDVY-OH, the entry is “inactive”; as for `C[C@H]1[C@@H](OC(=O)CCC(=O)O)O[C@@H]2OC3(C)CC[C@H]4[C@H](C)CC[C@@H]1[C@@]24OO3`, “inactive”.
With `CCCN(CCC)CCc1cccc2c1CC(=O)N2`, the result was inactive.
The same measure, in the same setting: the same measure for `CC(C)Cn1cnc2c(N)nc3ccccc3c21`: “inactive”; for `C/C=C/C=C/CO`: “inactive”.
With `CC(C)(C)OCC1CO1` (stereo not given), the result was inactive.
Same read-out and setting: the same measure for `CO[C@H]1C[C@H](O[C@H]2[C@H](C)[C@@H](O[C@@H]3O[C@H](C)C[C@H](N(C)C)[C@H]3O)[C@@H](C)C[C@]3(CO3)C(=O)[C@H](C)[C@@H](O)[C@@H](C)[C@@H](C)OC(=O)[C@@H]2C)O[C@@H](C)[C@@H]1O`: “inactive”.
For the molecule `CCCCS`, the result was inactive.
On to `CC1CC(C)C(=O)C1=O` (stereo not given), for which the outcome was inactive.
Take `NC(CSCC(=O)O)C(=O)O` (stereo not given): the outcome was inactive.
Turning to `O=C1CC[C@@H](C(=O)N2CSC[C@H]2C(=O)O)N1` ([pGlu]-[Thz]-OH), the result was inactive.
Still for that read-out and setting: as for `CCCCCCCCCCCCCCCC(=O)NCCO`, the entry is “inactive”; as for `Cc1cn[nH]c1`, “inactive”.
Take `CN(C)CCn1nnnc1SCC1=C(C(=O)O)N2C(=O)[C@@H](NC(=O)Cc3csc(N)n3)[C@H]2SC1`: the outcome was inactive.
Same read-out and setting: as for `c1coc(Cn2cccc2)c1`, the entry is “inactive”; as for `CC(C(=O)O)c1ccc2c(c1)[nH]c1ccc(Cl)cc12` (stereo not given), “inactive”.
The same measure, in the same setting: the same measure for `OCc1ccccc1O`: “inactive”.
`CC=CC(=O)CC`: the outcome was inactive.
Consider `CN(C)CCC=C1c2ccccc2CSc2ccccc21`, for which the result was inactive.
Still for that read-out and setting: as for `CC1(C)[C@H](C(=O)O)N2C(=O)C[C@H]2S1(=O)=O`, the entry is “inactive”; as for `CCCCCC=CCC1CC(=O)OC1=O` (stereo not given), “inactive”.
As to `CCC(=O)OC`, the AC50 was 82.7 µM (active).
Regarding `C#CCN(C)CCCOc1ccc(Cl)cc1Cl`, the outcome was inactive.
For `C[C@@H]1C[C@H]2[C@@H]3CCC4=CC(=O)C=C[C@]4(C)[C@@]3(F)[C@@H](O)C[C@]2(C)[C@@]1(O)C(=O)COC(=O)c1cccc(S(=O)(=O)O)c1`, the result was inactive.
Regarding `N=C(N=C(N)N)N1CCOCC1`, the outcome was inactive.
Consider `C[S+](CC[C@H](N)C(=O)O)C[C@H]1O[C@@H](n2cnc3c(N)ncnc32)[C@H](O)[C@@H]1O` (stereo not given in full), for which the result was inactive.
Still for that read-out and setting: the same measure for `O=[N+]([O-])c1ccccc1Nc1ccccc1`: “inactive”; for `NS(=O)(=O)c1cc(Cl)c(Cl)c(S(N)(=O)=O)c1`: “inactive”.
As to `CN(C)CCC(c1ccccc1)c1ccccn1` (stereo not given), the result was inactive.
As to `N.N.O=C([O-])C1(C(=O)[O-])CCC1.[Pt+4]`, the result was inactive.
Turning to `C[C@@]12C(=O)OC(=O)[C@]1(C)C1CCC2O1`, the AC50 was 0.446 µM (active).
Consider `C[C@@H](O)[C@H](N)C(=O)O`, for which the outcome was inactive.
Turning to `O=C(O)c1cccc(Cl)c1Cl`, the outcome was inactive.
Consider `CC[N+](C)(C)Cc1ccccc1Br`, for which the result was inactive.
As for `Cc1c(NC(=O)c2cccnc2)c(=O)n(-c2ccccc2)n1C`, the result was inactive.
